From the supplement of paper PMC12645437, “Orthogonal IMiD-Degron Pairs Induce Selective Protein Degradation in Cells” (ACS Chemical Biology, 2025)
Whole data set: some 8,300 sequences, median “log2 fold change of degron read counts, EGFP-low vs EGFP+ sorted cells (limma voom), compound-induced degradation” near -1.1, cut for the highest 2% near 3.2. Many of the other results were omitted from the sample, so the highest values are more common in it than they were.

Target: T1, CRBN, Q96SW2
T1 chain: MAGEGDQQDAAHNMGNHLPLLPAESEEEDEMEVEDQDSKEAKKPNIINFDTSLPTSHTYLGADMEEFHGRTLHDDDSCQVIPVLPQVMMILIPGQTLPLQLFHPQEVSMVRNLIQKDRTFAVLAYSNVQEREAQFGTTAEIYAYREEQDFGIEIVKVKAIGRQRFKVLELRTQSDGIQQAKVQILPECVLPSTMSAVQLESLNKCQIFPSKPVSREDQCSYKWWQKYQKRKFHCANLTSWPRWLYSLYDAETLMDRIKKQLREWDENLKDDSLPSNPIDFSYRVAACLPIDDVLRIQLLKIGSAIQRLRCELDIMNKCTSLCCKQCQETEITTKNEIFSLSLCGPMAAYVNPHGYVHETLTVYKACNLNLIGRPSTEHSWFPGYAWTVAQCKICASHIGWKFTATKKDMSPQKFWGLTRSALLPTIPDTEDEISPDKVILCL
Test: log2 fold change of degron read counts, EGFP-low vs EGFP+ sorted cells (limma voom), compound-induced degradation; higher = more compound-induced degradation of the degron-EGFP fusion; degrons are variants of IKZF1/3 zinc finger 2; compound dose not given here
Conditions: Jurkat, 18 h
Procedure: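 Pooled library of 8380 IKZF3 ZF2 degron mutants (positions 146-167 varied within the IKZF3 130-189 degron; only the varied core is printed, flanks not printed) fused to EGFP with IRES-mCherry, lentivirally expressed in Jurkat cells. mCherry+ cells were treated with one IMiD compound for 18 h (dose not stated) and FACS-sorted into EGFP-low and EGFP+ populations. Degron sequences were counted by NGS, and log2FC (EGFP-low vs EGFP+) was estimated by limma voom over 3 biological replicates.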

[1] = compound: compound 19 (5-tert-butyl-thalidomide)
[2] = compound: compound 22 (5-morpholino-thalidomide)
[3] = compound: compound 33 (diphenyl IMiD analogue)
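Note: pooled lentiviral library of zinc finger degron-EGFP fusions in mCherry-positive Jurkat cells, FACS-sorted after compound exposure, with degron abundance counted by next-generation sequencing.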

Row | Sequence | log2 fold change of degron read counts [1] | log2 fold change of degron read counts [2] | log2 fold change of degron read counts [3] | log2 fold change of degron read counts (compound: thalidomide)
1 | FDCDICGATFTQKGNLLRHIKL [46F_47D_49D_50I_52G_53A_54T_55F_67L_, Q9UKT9] | -0.229 | -1.86 | -1.66 | -1.78
2 | FICNQCGAGFTQKGNLLRHIKL [46F_47I_49N_50Q_52G_53A_54G_55F_67L_, Q9UKT9] | -2.57 | -1.54 | -0.787 | -0.966
3 | FYCPICGHNFTQKGNLLRHIKL [46F_47Y_49P_50I_52G_53H_54N_55F_67L_, Q9UKT9] | -1.61 | -1.84 | -0.993 | -1.92
4 | LVCPICGFPCTQKGNLLRHIKL [46L_47V_49P_50I_52G_53F_54P_55C_67L_, Q9UKT9] | 0.138 | 1.61 | 0.747 | 1.9
5 | LECPICGFSCTQKGNLLRHIKL [46L_47E_49P_50I_52G_53F_54S_55C_67L_, Q9UKT9] | 1.9 | 0.453 | 2.42 | 3.62
6 | LDCPICGFSCTQKGNLLRHIKL [46L_47D_49P_50I_52G_53F_54S_55C_67L_, Q9UKT9] | 1.61 | 0.446 | 1.19 | 2.17
7 | LKCPICGFSCTQKGNLLRHIKL [46L_47K_49P_50I_52G_53F_54S_55C_67L_, Q9UKT9] | 1.33 | -0.186 | -0.695 | 1.64
8 | LSCPICGFSCTQKGNLLRHIKL [46L_47S_49P_50I_52G_53F_54S_55C_67L_, Q9UKT9] | 3.04 | 3.05 | 2.54 | 2.8
9 | LLCPICGFSCTQKGNLLRHIKL [46L_47L_49P_50I_52G_53F_54S_55C_67L_, Q9UKT9] | 1.38 | 0.88 | 1.79 | 2.5
10 | LHCPICGFSCTQKGNLLRHIKL [46L_47H_49P_50I_52G_53F_54S_55C_67L_, Q9UKT9] | 3.33 | 3.49 | 2.83 | 2.54
11 | LMCPICGFSCTQKGNLLRHIKL [46L_47M_49P_50I_52G_53F_54S_55C_67L_, Q9UKT9] | 1.63 | 2.78 | 2.99 | 2.69
12 | LACPICGFSCTQKGNLLRHIKL [46L_47A_49P_50I_52G_53F_54S_55C_67L_, Q9UKT9] | 3.69 | 3.18 | 2.48 | 2.94
13 | LGCPICGFECTQKGNLLRHIKL [46L_47G_49P_50I_52G_53F_54E_55C_67L_, Q9UKT9] | 1.95 | 0.368 | 0.47 | 0.369
14 | LICPICGFSCTQKGNLLRHIKL [46L_47I_49P_50I_52G_53F_54S_55C_67L_, Q9UKT9] | 0.996 | 3.08 | 2.1 | 3.18
15 | LGCPICGFSCTQKGNLLRHIKL [46L_47G_49P_50I_52G_53F_54S_55C_67L_, Q9UKT9] | 3.62 | 2.62 | 2.12 | 1.55
16 | LTCEICGFWCTQKGNLLRHIKL [46L_47T_49E_50I_52G_53F_54W_55C_67L_, Q9UKT9] | -0.648 | -0.501 | 0.784 | 0.539
17 | FDCDICGAAFTQKGNLLRHIKL [46F_47D_49D_50I_52G_53A_54A_55F_67L_, Q9UKT9] | 0.561 | -1.32 | -1.46 | -0.827

Row | Sequence | log2 fold change of degron read counts [1] | log2 fold change of degron read counts [2] | log2 fold change of degron read counts [3] | log2 fold change of degron read counts (compound: thalidomide)
18 | FRCEICGHVFTQKGNLLRHIKL [46F_47R_49E_50I_52G_53H_54V_55F_67L_, Q9UKT9] | -2.92 | -3.64 | -1.71 | -2.21
19 | FMCNVCGAAFTQKGNLLRHIKL [46F_47M_49N_50V_52G_53A_54A_55F_67L_, Q9UKT9] | -1.07 | -0.0279 | 2 | 0.272
20 | FTCEVCGAGFTQKGNLLRHIKL [46F_47T_49E_50V_52G_53A_54G_55F_67L_, Q9UKT9] | 2.39 | 2.34 | 2.42 | 2.32
21 | FNCDVCGAFFTQKGNLLRHIKL [46F_47N_49D_50V_52G_53A_54F_55F_67L_, Q9UKT9] | -1.57 | -2.42 | -1.91 | -2.42
22 | LDCNQCGFCCTQKGNLLRHIKL [46L_47D_49N_50Q_52G_53F_54C_55C_67L_, Q9UKT9] | -2.36 | -3.41 | -2.85 | -2.58
23 | FTCEICGAWFTQKGNLLRHIKL [46F_47T_49E_50I_52G_53A_54W_55F_67L_, Q9UKT9] | -0.788 | -0.479 | 1.12 | 1.04
24 | FRCSVCGHLFTQKGNLLRHIKL [46F_47R_49S_50V_52G_53H_54L_55F_67L_, Q9UKT9] | -2.53 | -3.16 | -2.34 | -2.39
25 | LYCNQCGFQCTQKGNLLRHIKL [46L_47Y_49N_50Q_52G_53F_54Q_55C_67L_, Q9UKT9] | -1.36 | -0.758 | -1.33 | -2.14
26 | LQCPICGFGCTQKGNLLRHIKL [46L_47Q_49P_50I_52G_53F_54G_55C_67L_, Q9UKT9] | 2.46 | 2.07 | 1.63 | 3.23
27 | LYCPICGFECTQKGNLLRHIKL [46L_47Y_49P_50I_52G_53F_54E_55C_67L_, Q9UKT9] | 2.78 | 2.56 | 2.08 | 0.736
28 | LTCPICGFSCTQKGNLLRHIKL [46L_47T_49P_50I_52G_53F_54S_55C_67L_, Q9UKT9] | 2.51 | 3.37 | 2.87 | 3.49
29 | LYCPICGFSCTQKGNLLRHIKL [46L_47Y_49P_50I_52G_53F_54S_55C_67L_, Q9UKT9] | 3.73 | 3.72 | 3.09 | 2.7
30 | LQCPICGFWCTQKGNLLRHIKL [46L_47Q_49P_50I_52G_53F_54W_55C_67L_, Q9UKT9] | 0.033 | 0.594 | 1.15 | 2.58
31 | LWCPICGFSCTQKGNLLRHIKL [46L_47W_49P_50I_52G_53F_54S_55C_67L_, Q9UKT9] | 3.31 | 3.57 | 2.84 | 2.33
32 | LWCPICGFECTQKGNLLRHIKL [46L_47W_49P_50I_52G_53F_54E_55C_67L_, Q9UKT9] | 2.12 | 2.64 | 2.17 | 0.382
33 | LTCPICGFECTQKGNLLRHIKL [46L_47T_49P_50I_52G_53F_54E_55C_67L_, Q9UKT9] | 0.6 | 1.64 | 1.55 | 2.4
34 | LQCPICGFSCTQKGNLLRHIKL [46L_47Q_49P_50I_52G_53F_54S_55C_67L_, Q9UKT9] | 2.67 | 2.76 | 2.41 | 3.53
